# Screens from PubChem BioAssay.
# IL-2 act = activates IL-2 in a cell-based reporter assay; 360,000 tested, 0.065% active; IL-2 activation reporter assay, cell-based qHTS; stimulated with anti-CD3/CD4/CD28 beads; in transgenic mouse T cells; activation, % (series mostly up to about 46 µM); in the data active = activation above about 50%; inconclusive = mostly about 30% to 49%; note: 0% is about no effect
#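 EGFP and DsRed fluorescence is measured by plate cytometry in unstimulated transgenic mouse T cells exposed to compound for 60 minutes, then stimulated 18 hours at 37 degrees C with anti-CD3/anti-CD4 beads plus anti-CD28.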
# Vif-A3F inh = blocks the Vif interaction with APOBEC3F | AID 602313 | Potency, µM (highest dose often 46.1 µM), without a hit: at the top dose activity, negative = active | HeLa A3F-eYFP + Vif (tagged APOBEC3F with the HIV-1 protein that degrades it), YFP fluorescence increase | 390,000 tested, 0.2% active; note: potency is the fitted concentration of half-maximal effect; % of control where 0% means no effect; nearly all actives have a fitted effect of over 65% in size
#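 HeLa cells stably expressing A3F-eYFP plus Vif, plated and incubated overnight at 37 deg C, then exposed to compounds overnight at 37 deg C. Blocked degradation read as raised yellow fluorescence (Ex 488/Em 500-530).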
# PKM2 activator = increases activity of human pyruvate kinase M2; P14618; purified PKM2, Kinase-Glo ATP luminescence, activation; response scale: 0% is enzyme alone, no compound; Potency, µM (highest dose often 57.5 µM), inactives show top-dose activation, usual class: activators; 260,000 tested, 0.34% active; note: potency is the fitted concentration of half-maximal effect; % is set by controls: 0 for no effect and ±100 for the full control effect; nearly all actives have a fitted effect of over 55% in size
#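 Kinase-Glo luminescence reports ATP generated from ADP (0.1 mM) and PEP (0.5 mM) by purified hPK-M2 after 1 h at room temperature, pH 7.2 imidazole buffer; intermediate enzyme activity allows detecting inhibitors and activators.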
# GCN5L2 inh = GCN5L2 (KAT2A) acetyltransferase inhibition. Q92830. GCN5L2 HAT assay, ThioGlo1 CoA-SH fluorescence. Potency, µM (series often up to 58.9 µM), inactives show at the highest dose activity change, negative = inhibition, hits mostly inhibitors. 390,000 tested, 0.21% active; note: potency is the fitted concentration of half-maximal effect; % is set by controls: 0 for no effect and ±100 for the full control effect
# Target sequence (Q92830 whole entry, looked up): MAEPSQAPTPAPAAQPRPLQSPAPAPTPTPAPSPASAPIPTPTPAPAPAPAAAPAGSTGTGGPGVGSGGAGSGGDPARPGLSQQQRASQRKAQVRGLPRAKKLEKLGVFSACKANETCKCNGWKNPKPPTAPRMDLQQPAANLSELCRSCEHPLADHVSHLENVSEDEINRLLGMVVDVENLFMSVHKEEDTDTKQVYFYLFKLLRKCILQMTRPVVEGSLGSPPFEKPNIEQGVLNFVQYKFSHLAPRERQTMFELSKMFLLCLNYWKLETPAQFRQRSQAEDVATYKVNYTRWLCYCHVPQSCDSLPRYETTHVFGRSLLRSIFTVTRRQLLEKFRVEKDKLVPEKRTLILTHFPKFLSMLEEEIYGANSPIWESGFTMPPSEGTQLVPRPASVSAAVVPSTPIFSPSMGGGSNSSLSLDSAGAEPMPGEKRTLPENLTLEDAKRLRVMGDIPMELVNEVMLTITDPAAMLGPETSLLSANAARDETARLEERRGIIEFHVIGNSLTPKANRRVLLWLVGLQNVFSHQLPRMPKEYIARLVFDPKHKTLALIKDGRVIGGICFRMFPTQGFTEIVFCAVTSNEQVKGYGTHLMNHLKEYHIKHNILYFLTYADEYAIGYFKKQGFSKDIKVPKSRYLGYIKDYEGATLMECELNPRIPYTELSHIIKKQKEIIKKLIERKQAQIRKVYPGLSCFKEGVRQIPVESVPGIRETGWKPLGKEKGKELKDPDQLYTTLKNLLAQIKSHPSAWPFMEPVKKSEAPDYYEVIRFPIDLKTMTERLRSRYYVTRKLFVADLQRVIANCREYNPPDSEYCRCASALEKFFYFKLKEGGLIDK
#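 GCN5L2 (20nM final) in 50mM HEPES, 0.1mM EDTA pH 7.5, 0.01% Tween-20 was preincubated 15 min at room temperature with compound, then given ThioGlo1 (50uM), H3(1-25) peptide (75uM) and acetyl-CoA (70uM); CoA-thiol fluorescence (Ex340/Em540) was read at 0 and 20 min.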
# GoLoco inh red = RGS12 GoLoco-Gai1 interaction inhibition; P63096; Gai1:RGS12 GoLoco peptide FP, rhodamine, 10 min; Potency, µM (doses to about 61.6 µM), for the others: at the top dose activity, negative = inhibition, usual class: inhibitors; 230,000 tested, 0.44% active; AID 880; active = well fitted inhibition curve with a large enough effect, not every such curve was filed as active; inactive = no such curve, though single readings can be large or run the other way; note: potency is the fitted concentration of half-maximal effect; % is set by controls: 0 for no effect and ±100 for the full control effect; nearly all actives have a fitted effect of over 30% in size
# Vif-APOBEC3G blk = Vif-A3G binding inhibition; 410,000 tested, 0.076% active; Potency, µM (titrated, usually from 46.1 µM), for inactives: at the top dose activity, negative = active, usual class: inhibitors; AID 602310; Q9HC16; HeLa A3G-eYFP + Vif (tagged APOBEC3G with the HIV-1 protein that degrades it), YFP fluorescence, overnight; note: potency is the fitted concentration of half-maximal effect; % is set by controls: 0 for no effect and ±100 for the full control effect; nearly all actives have a fitted effect of over 60% in size
#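 HeLa cells stably expressing Vif and C-terminally eYFP-tagged A3G, seeded overnight at 37 deg C, then exposed to compound by pintool overnight at 37 deg C. Rise in yellow fluorescence (Ex 488/Em 500-530, Acumen) marks blocked Vif-driven A3G degradation.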
# Active calls of the source: *; ? = inconclusive; nt = not tested or not shown; ! = repeats disagree. This is a sample that favours compounds with a hit; in the whole collection about 0.77% have one here. Unless noted, calls come from the whole dose curve; as a rule, active = well fitted curve in the direction sought with a large enough effect; inconclusive = small, poorly fitted or top-dose-only effect, or another doubt; inactive = no such curve, though single readings can be large; an effect the other way counts as inactive or inconclusive.
SMILES,IL-2 act,Vif-A3F inh,PKM2 activator,GCN5L2 inh,GoLoco inh red,Vif-APOBEC3G blk
CCc1ccc(/C=C/c2c[nH]c3ccccc23)[n+](CC)c1,10.1,?,-17.3%,-9.6%,6.31µM*,?
COc1ccc(S(=O)(=O)N2CCN(C(=O)NCc3ccccc3)CC2)cc1,0.5,-0.8%,7.08µM*,-18.1%,6.1%,-6.7%
COC(=O)C1=C(C)N(Cc2ccco2)C(=O)/C1=C\c1ccc([N+](=O)[O-])cc1,-3.7,3.16µM*,?,-8.5%,39.2%,?
Cc1nc(SCc2ccccc2)c2ccsc2n1,-3.7,0.4%,15.8µM*,-5.8%,5.5%,-6.6%
CCn1cc(C(=O)NCc2ccc(C)o2)c2cc(OC)c(OC)cc2c1=O,-1.4,-7.3%,14.1µM*,-4.2%,-15.3%,-7.9%
O=C(C1CCCN(Cc2ccccc2C(F)(F)F)C1)N1CCCCC1 (centres undefined),-1.2,-17.3%,1.3%,1µM*,-8.7%,2.8%
COc1ccc(/C=N/NC(=O)c2cccnc2)cc1CSc1ccccn1,1.0,-2.7%,2.7%,-4.0%,7.5%,7.08µM*
C/C=C\C=C/C(=O)Nc1cccc(C2=NOC3(C2)C[C@@H](C(N)=O)N(C(=O)/C=C/CC)C3)c1 (some centres undefined),0.5,-3.0%,?,-10.2%,-20.4%,-0.8%
Cc1cc2c(cc1S(=O)(=O)Nc1cccc(C)c1C)OCC(=O)N2,-0.9,0.4%,?,?,nt,0.3%
COc1cccc(NC(=O)c2sc3nc(C)c(C(=O)Nc4ccc(C)cc4C)c(-c4sccc4C)c3c2N)c1,nt,-3.0%,nt,?,nt,-0.1%
CCn1nnnc1-c1ccc(OC)c(S(=O)(=O)Nc2ccc(C)c(C)c2)c1,-0.9,9.3%,15.8µM*,-16.1%,10.2%,-1.1%
Cc1ccc2c(c1)-c1cc(C)ccc1C2=O,0.1,-3.5%,nt,nt,nt,0.6%
COc1cccc(NC(=O)c2sc3nc(C)c(C(=O)Nc4ccc(C)cc4C)c(-c4ccco4)c3c2N)c1,nt,?,nt,-11.7%,nt,-21.4%
CCc1nc(N2CCN(C(C)=O)CC2)c(C#N)c2c1COC(C)(C)C2,-0.6,-5.1%,-5.0%,-3.6%,8.7%,2.3%
O=C1c2cccc3c(N4CCCCC4)ccc(c23)C(=O)N1c1cccc(O)c1,?,3.98µM*,-2.7%,-1.1%,68.7%,?
Cc1ccc(SC2=C(Sc3ccc(C)cc3)C(=O)c3ccccc3C2=O)cc1,2.0,8.91µM*,0.7%,2.6%,-27.9%,-9.8%
O=[N+]([O-])c1cccc(S(=O)(=O)c2ccc(NCCO)c([N+](=O)[O-])c2)c1,-0.9,1.7%,15.8µM*,-11.4%,2.9%,-0.5%
CC(C)c1ccc(Nc2nc(CC(=O)O)cs2)cc1,-1.0,-4.1%,-9.2%,-2.7%,27.8%,-6.2%
CCCCC/C=C\C/C=C\C/C=C\CCCCC(=O)O,-0.4,0.8%,nt,14.1µM*!,-2.5%,1.7%
Cc1cc(C)c2c(=O)n(CC(=O)NC3CCCC3)sc2n1,-3.8,0.8%,-22.0%,?,3.55µM*,-8.9%
COc1cc(OC)cc(C(=O)OCC(=O)Nc2ccc(N3CCCCC3)cc2)c1,-2.5,4.2%,-2.3%,-3.2%,17.8µM*,-2.8%
Cc1ccc(C(O)c2ncc(-c3ccc4ccccc4c3)[nH]2)cc1 (centres undefined),-0.6,nt,nt,nt,nt,-0.3%
CCc1nc(N)c(C#N)c(-c2cccc3ccccc23)c1C,1.7,-21.7%,-3.2%,-2.1%,-10.0%,0.1%
CN(C)CCNc1ccc(CO)c2sc3ccc(O)cc3c(=O)c12,-6.2,8.6%,nt,nt,nt,-2.6%
Cn1c2cc(Br)sc2c2cnn(Cc3ccc(F)cc3)c(=O)c21,nt,nt,nt,-6.5%,nt,nt
Cc1cc(NC(=O)CSc2ccc3nnc(-c4ccc(F)cc4)n3n2)no1,-0.1,-1.1%,5.2%,-11.6%,6.9%,0.7%
Cc1ccccc1C(=O)N1CCC(C(=O)Nc2cccc(F)c2)CC1,-0.4,-8.7%,-0.9%,-1.3%,10.9%,-4.2%
COc1cc(C(=O)OCC(=O)Nc2ccc(N3CCOCC3)cc2)ccc1OCC(C)C,-3.5,?,nt,-6.4%,nt,7.94µM*
